40 compounds from PubChem BioAssay (EPA / NIEHS) can be followed below.

Molecules are shown by their SMILES. Inconclusive results are not listed. The source made the active and inactive calls. The calls were made as follows: active = hit-call score of the fitted dose curve at least 0.9, where 1 is the maximum; inconclusive = response in the unintended direction; inactive = score below 0.9.

One test deals with human Phosphatase and Tensin Homolog (PTEN), PTEN (gene 5728) (UniProt P60484). The test is described as follows: NVS_ENZ_hPTEN: NovaScreen (NVS) Enzymatic Assay for human Phosphatase and Tensin Homolog (PTEN) (AID 2283203). Summed up: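 Loss of fluorescent product signal after mobility-shift separation reports PTEN activity, recombinant human enzyme, 1 h after compound addition. Single 25 uM duplicate screen, then concentration-response on actives; DMSO baseline.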
Chain of human Phosphatase and Tensin Homolog (PTEN), PTEN (gene 5728) (P60484 whole entry, looked up): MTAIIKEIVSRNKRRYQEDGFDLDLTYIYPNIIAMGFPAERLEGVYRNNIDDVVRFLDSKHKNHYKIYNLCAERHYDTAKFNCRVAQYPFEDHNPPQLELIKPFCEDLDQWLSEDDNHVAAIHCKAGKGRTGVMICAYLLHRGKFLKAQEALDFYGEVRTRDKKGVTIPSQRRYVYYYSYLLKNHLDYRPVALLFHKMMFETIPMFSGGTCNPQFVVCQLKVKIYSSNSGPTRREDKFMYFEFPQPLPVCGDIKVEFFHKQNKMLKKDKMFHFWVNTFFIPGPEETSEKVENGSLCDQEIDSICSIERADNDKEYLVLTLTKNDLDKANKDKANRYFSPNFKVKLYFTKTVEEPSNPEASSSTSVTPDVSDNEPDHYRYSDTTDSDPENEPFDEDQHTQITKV
For `CC/C=C\C#N`, the compound was called inactive. Regarding `CCCCOCC`, the concentration at half-maximal activity (AC50) (usually the concentration giving half of the maximal activity seen) was 37 µM (active).

Regarding `S=c1[nH][nH]c(=S)s1`, the AC50 is 2.47 µM (active). As to `Cc1ccccc1S(N)(=O)=O`, the compound was classed as inactive. On the same count and under the same terms, the result for `COc1ccc(CCN2CCC(Nc3nc4ccccc4n3Cc3ccc(F)cc3)CC2)cc1` reads “inactive”.

For the compound `OCCC(O)CO` (stereo not given), the concentration at half-maximal activity (AC50) was 14.7 µM (active). With `O=C1OC2(c3ccc(O)cc3Oc3cc(O)ccc32)c2ccccc21`, the result was inactive. The same measure, in the same setting: the result for `CCCCCCCCCCc1ccccc1` reads “inactive”; that for `CCC(=O)O`, “inactive”. With `C#CC(O)CCC` (stereo not given), the AC50 was 25 µM (active). As for `C=C(C)CCO`, the call was inactive. Same read-out and setting: the result for `C=CC(=O)OCC(Br)CBr` (stereo not given) reads “inactive”; that for `CCc1cccc(CC)c1N(COC)C(=O)CS(=O)(=O)O`, “inactive”; that for `CCOC(C=C(C)CCC=C(C)C)OCC`, “inactive”. As to `CN(CCOc1ccc(CC2SC(=O)NC2=O)cc1)c1ccccn1` (stereo not given), the call was inactive.

For the compound `N#[N+]c1ccc2c(S(=O)(=O)[O-])cccc2c1O`, the result was inactive. For the compound `Oc1ccc2c(c1)CCC2`, the AC50 was 1.62 µM (active). Still for that read-out and setting: the result for `C#C[C@]1(O)CC[C@H]2[C@@H]3CCC4=Cc5oncc5C[C@]4(C)[C@H]3CC[C@@]21C` reads 25 µM (active).

In the case of `C=C(C)CCCC`, the compound was called inactive. As to `CCCCC/C=C/C=C/C=O`, the AC50 was 25 µM (active). Consider `Cc1ccc(N)c([N+](=O)[O-])c1`, for which the half-maximal activity concentration (AC50) is 25 µM (active). As to `CCCC(C)C=O` (stereo not given), the compound was called inactive. As to `NC(=O)c1ccccc1Cl`, the result was inactive.

Regarding `Cc1cncc(C)c1`, the compound was called inactive.

Regarding `CC(c1cc(C(C)(C)C)cc(C(C)(C)C)c1O)c1cc(C(C)(C)C)cc(C(C)(C)C)c1O`, the AC50 was 5.29 µM (active).

Another test deals with human Protein Tyrosine Phosphatase Non-receptor Type 2 (PTPN2), PTPN2 (gene 5771) (UniProt P17706). The test is described as follows: NVS_ENZ_hPTPN2: NovaScreen (NVS) Enzymatic Assay for human Protein Tyrosine Phosphatase Non-receptor Type 2 (PTPN2) (AID 2283207). A digest of the protocol: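 Activity measured as fluorescence after mobility-shift separation of substrate and product, 1 h after compound. Duplicate single-point 25 uM primary testing, concentration series for actives; inhibition scored as signal loss relative to DMSO baseline.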
Chain of human Protein Tyrosine Phosphatase Non-receptor Type 2 (PTPN2), PTPN2 (gene 5771) (P17706 whole entry, looked up): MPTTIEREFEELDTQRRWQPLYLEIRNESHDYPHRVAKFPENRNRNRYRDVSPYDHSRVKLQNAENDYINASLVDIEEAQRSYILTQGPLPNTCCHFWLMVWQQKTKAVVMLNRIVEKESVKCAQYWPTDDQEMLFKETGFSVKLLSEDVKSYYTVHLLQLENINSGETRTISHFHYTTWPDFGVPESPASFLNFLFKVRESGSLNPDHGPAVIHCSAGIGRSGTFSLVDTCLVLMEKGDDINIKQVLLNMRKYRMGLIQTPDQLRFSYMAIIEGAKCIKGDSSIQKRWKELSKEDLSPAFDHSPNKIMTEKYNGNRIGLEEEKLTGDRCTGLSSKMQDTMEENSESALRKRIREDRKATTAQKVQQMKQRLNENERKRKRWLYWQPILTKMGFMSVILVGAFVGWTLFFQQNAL
Turning to `COc1nc(C)nc(NC(=O)NS(=O)(=O)c2ccccc2OCCCl)n1`, the call was inactive.

In the case of `c1ccc2n[nH]nc2c1`, the compound was classed as inactive. Same read-out and setting: the entry for `OC[C@H]1O[C@@H]2O[C@H]3[C@H](O)[C@@H](O)[C@@H](O[C@H]4[C@H](O)[C@@H](O)[C@@H](O[C@H]5[C@H](O)[C@@H](O)[C@@H](O[C@H]6[C@H](O)[C@@H](O)[C@@H](O[C@H]7[C@H](O)[C@@H](O)[C@@H](O[C@H]1[C@H](O)[C@H]2O)O[C@@H]7CO)O[C@@H]6CO)O[C@@H]5CO)O[C@@H]4CO)O[C@@H]3CO` is “inactive”.

The next test deals with human Protein Tyrosine Phosphatase Receptor Type C (PTPRC), PTPRC (gene 5788) (UniProt P08575). The experiment in a line: NVS_ENZ_hPTPRC: NovaScreen (NVS) Enzymatic Assay for human Protein Tyrosine Phosphatase Receptor Type C (PTPRC) (AID 2283212). Summed up: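 Absorbance-based phosphatase activity of human PTPRC protein extracted from yeast was measured 1 h post-dosing. Compounds first tested at 25 uM in duplicate, then those passing threshold in singleton concentration series to 50 uM.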
Chain of human Protein Tyrosine Phosphatase Receptor Type C (PTPRC), PTPRC (gene 5788) (P08575 whole entry, looked up): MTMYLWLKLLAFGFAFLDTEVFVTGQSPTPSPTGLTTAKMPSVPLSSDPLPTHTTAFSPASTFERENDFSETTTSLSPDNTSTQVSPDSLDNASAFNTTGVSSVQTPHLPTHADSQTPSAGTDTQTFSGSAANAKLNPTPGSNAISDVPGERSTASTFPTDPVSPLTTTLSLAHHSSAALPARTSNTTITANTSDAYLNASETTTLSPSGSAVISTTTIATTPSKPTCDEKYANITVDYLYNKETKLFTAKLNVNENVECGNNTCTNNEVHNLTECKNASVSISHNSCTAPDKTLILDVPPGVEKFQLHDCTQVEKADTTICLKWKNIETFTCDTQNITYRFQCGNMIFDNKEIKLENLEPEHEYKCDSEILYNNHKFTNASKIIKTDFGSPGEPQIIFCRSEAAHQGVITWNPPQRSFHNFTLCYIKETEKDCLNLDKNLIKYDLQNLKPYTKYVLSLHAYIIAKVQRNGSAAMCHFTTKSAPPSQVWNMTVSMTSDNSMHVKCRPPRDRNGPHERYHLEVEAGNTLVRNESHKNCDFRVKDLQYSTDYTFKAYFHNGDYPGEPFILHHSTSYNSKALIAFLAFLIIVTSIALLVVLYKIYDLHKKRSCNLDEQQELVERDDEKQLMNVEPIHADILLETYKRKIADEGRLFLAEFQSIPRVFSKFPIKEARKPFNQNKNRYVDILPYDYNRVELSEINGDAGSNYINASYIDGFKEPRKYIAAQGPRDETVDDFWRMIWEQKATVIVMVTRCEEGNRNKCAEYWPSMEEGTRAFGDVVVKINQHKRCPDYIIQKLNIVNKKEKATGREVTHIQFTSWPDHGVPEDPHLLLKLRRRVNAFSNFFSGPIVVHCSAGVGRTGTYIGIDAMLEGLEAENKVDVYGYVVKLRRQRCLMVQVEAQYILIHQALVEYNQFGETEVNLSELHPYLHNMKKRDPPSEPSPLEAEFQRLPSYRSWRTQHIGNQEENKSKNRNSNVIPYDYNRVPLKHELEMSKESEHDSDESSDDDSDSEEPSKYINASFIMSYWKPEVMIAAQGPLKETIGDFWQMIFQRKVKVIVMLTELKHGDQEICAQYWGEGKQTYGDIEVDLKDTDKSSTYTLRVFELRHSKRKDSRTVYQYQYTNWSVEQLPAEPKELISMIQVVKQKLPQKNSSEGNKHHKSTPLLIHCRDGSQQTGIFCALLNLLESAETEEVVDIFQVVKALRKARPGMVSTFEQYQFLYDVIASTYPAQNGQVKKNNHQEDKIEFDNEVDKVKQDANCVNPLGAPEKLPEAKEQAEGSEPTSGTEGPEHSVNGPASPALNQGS
With `C[C@]12C[C@H](O)[C@H]3[C@@H](CCC4=CC(=O)CC[C@@]43C)[C@@H]1CC[C@@H]2C(=O)CO`, the compound was called inactive. Consider `NC(=O)NN=Cc1ccc([N+](=O)[O-])o1`, for which the AC50 is 11.3 µM (active). Same read-out and setting: the figure for `Nc1nc2ncc(CNc3ccc(C(=O)N[C@@H](CCC(=O)O)C(=O)O)cc3)nc2c(=O)[nH]1` is 15.8 µM (active). With `Nc1ccccc1N`, the AC50 is 7.6 µM (active). Still for that read-out and setting: the result for `CCCCC(CC)COC(=O)CC(C(=O)OCC(CC)CCCC)S(=O)(=O)O` (stereo not given) reads 25 µM (active). With `CCCCCCC(=O)OCC`, the result was inactive. In the case of `CCCCCCOCCO`, the compound was classed as inactive. Turning to `CCCC[C@H]1CN(CC2CCOCC2)C(=O)OC12CCN(C1(C)CCN(C(=O)c3c(C)ncnc3C)CC1)CC2`, the compound was called inactive. `CC(C)CCO`: the call was inactive.

As for `NC(=O)N1C(=O)C(C(=O)c2cc(Cl)cs2)c2cc(F)c(Cl)cc21` (stereo not given), the compound was called inactive.

As for `Cc1c(C(=O)O)c(O)cc2c1C(=O)c1c(O)c([C@@H]3O[C@H](CO)[C@@H](O)[C@H](O)[C@H]3O)c(O)c(O)c1C2=O`, the AC50 is 11.7 µM (active). Same read-out and setting: the result for `OC12N=C(c3ccccc3)SC1Cc1cc(Cl)ccc12` (stereo not given) reads 21.3 µM (active).
